Records with an inconclusive call do not appear. Activity calls are given as the source filed them. Calls come from the whole dose curve; as a rule, active = well fitted curve in the direction sought with a large enough effect; inconclusive = small, poorly fitted or top-dose-only effect, or another doubt; inactive = no such curve, though single readings can be large; an effect the other way counts as inactive or inconclusive.
Tests used:
[1] = P-glycoprotein substrates identified in KB-8-5-11 adenocarcinoma cell line, qHTS therapeutic library screen (AID 1346987); conditions: KB-8-5-11 (P-gp overexpressing) viability, CellTiter-Glo, 72 h; series mostly up to 44.5 µM; note: nearly all actives have a fitted effect of over 65% in size
Summary of the method: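 Luminescence from CellTiter-Glo, read 5 min after addition, quantified survival of KB-8-5-11 (P-gp-overexpressing) cells exposed to compounds for 72 h. AC50 was derived from concentration-response curves.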

[2] = test system: Zika virus NS2B-NS3 protease (unlinked complex); experiment: Primary screen GU Rhodamine qHTS for Zika virus inhibitors: Unlinked NS2B-NS3 protease assay (AID 1347159); conditions: Recombinant ZIKV NS2B-NS3 protease, Rhodamine110 substrate fluorescence; series mostly up to 107 µM; note: nearly all actives have a fitted effect of over 60% in size
Summary of the method: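 Percent inhibition came from the 15-min rise in Rhodamine110 fluorescence (1.5 microM substrate, ~15% conversion), normalized to no-inhibitor and no-enzyme wells and Hill-fitted. Unlinked protease, 25 nM, pH 8.0 Tris buffer; compounds up to 114 microM, 15-min preincubation.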

[3] = test system: Zika virus NS2B-NS3 protease (linked construct); experiment: Primary screen NINDS Rhodamine qHTS for Zika virus inhibitors (AID 1347160); conditions: purified NS2B-NS3 protease, Rhodamine110 substrate fluorescence; series mostly up to 33.1 µM; note: nearly all actives have a fitted effect of over 55% in size
Summary of the method: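 Rhodamine110-peptide cleavage (1.5 µM substrate) by 25 nM linked NS2B-NS3 enzyme at pH 8.0 (Tris, Tween 20), after 15 min RT preincubation with compounds; 15-min fluorescence change normalized to controls and Hill-fitted.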
% is set by controls: 0 for no effect and ±100 for the full control effect.

C=C(COC(=O)C(C)C)C1Oc2cc(C(C)=O)ccc2C1OC(=O)C(C)C (centres undefined)
inactive: Potency [1] | Potency [2] | Potency [3]

OC[C@H]1O[C@@H](O[C@H]2[C@H](O)[C@@H](CO)O[C@@H](OCc3ccccc3)[C@@H]2O[C@@H]2OC[C@](O)(CO)[C@H]2O)[C@H](O)[C@@H](O)[C@@H]1O
inactive: Potency [1] | Potency [2] | Potency [3]

COc1ccc(/C=C/C(=O)N2CCCC2)cc1
inactive: Potency [1] | Potency [2] | Potency [3]

CC1OC(O[C@H]2CC[C@@]3(C)C(CC[C@]4(C)C3CC=C3C5CC(C)(C)CC[C@]5(C(=O)OC5OC(CO)C(OC6OCC(OC7OCC(O)C(O)C7O)C(O)C6O)C(O)C5O)CC[C@]34C)C2(C)C)C(O)C(O)C1OC1OC(CO)C(O)C(OC2OC(CO)C(O)C(O)C2O)C1O (some centres undefined)
inactive: outcome [1] inactive [at 9.29 µM] | activity change, negative = inhibition [2] 1.81% [at 19.1 µM] | outcome [3] inactive [at 10.7 µM]

CC1(O)CCC2C(C3C1CCC3(C)O)C2(C)C (centres undefined)
inactive: Potency [1] | Potency [2] | Potency [3]

C/C=C1\[C@H](O[C@@H]2O[C@H](CO)[C@@H](O)[C@H](O)[C@H]2O)OC=C(C(=O)OCCc2ccc(O)cc2)[C@H]1CC(=O)OCCc1ccc(O)cc1
inactive: Potency [1] | Potency [2] | Potency [3]

COC(=O)C1=CO[C@@H](O[C@@H]2O[C@H](CO)[C@@H](O)[C@H](O)[C@H]2O)[C@@H]2C(C)CC(=O)[C@]12O (some centres undefined)
inactive: Potency [1] | Potency [2] | Potency [3]

COc1cc(CO)cc(OC)c1O[C@@H]1O[C@H](CO)[C@@H](O)[C@H](O)[C@H]1O
inactive: Potency [1] | Potency [2] | Potency [3]

Cc1nc2ccccc2c(-c2ccc3c4c(ccnc24)CCO3)c1[C@H](OC(C)(C)C)C(=O)O
inactive: Potency [1] | Potency [2] | Potency [3]

CNc1nc(Cc2ccccc2)nc2c1CCNC[C@@H]2C
inactive: Potency [1] | Potency [2] | Potency [3]

CC(C)[C@@](O)(c1ccc2cc(OC(F)F)c(OC(F)F)cc2c1)c1cn[nH]n1
inactive: Potency [1] | Potency [2] | Potency [3]

COCC1OC(n2cnc3c(=O)[nH]cnc32)C(O)C1O (centres undefined)
inactive: Potency [1] | Potency [2] | Potency [3]

O=C(O)CCc1cc2ccoc2cc1O[C@@H]1O[C@H](CO)[C@@H](O)[C@H](O)[C@H]1O
inactive: Potency [1] | Potency [2] | Potency [3]

CC(C)(O)/C=C/C(=O)[C@](C)(O)[C@H]1[C@H](O)C[C@@]2(C)[C@@H]3CC=C4[C@@H](C=C(O[C@@H]5O[C@H](CO)[C@@H](O)[C@H](O)[C@H]5O)C(=O)C4(C)C)[C@]3(C)C(=O)C[C@]12C
inactive: Potency [1] | Potency [2] | Potency [3]

C/C=C(\C)C(=O)OC1C2(O)CC3=C4CC(=O)OC(c5ccoc5)C4(C)CCC3C(C)(C2=O)C(C(OC(C)=O)C(=O)OC)C1(C)C (centres undefined)
inactive: Potency [1] | Potency [2] | Potency [3]

CCC(=O)N1CCc2cc(OC)c(O)cc2C1
inactive: Potency [1] | Potency [2] | Potency [3]

CC1=CCC2C(C)(C)CCCC2(C)C1CC12OC1C(O)C(CO)=CC2O (centres undefined)
inactive: Potency [1] | Potency [2] | Potency [3]

COC(=O)C1=CO[C@@H](O[C@@H]2O[C@H](CO)[C@@H](O)[C@H](O)[C@H]2O)[C@@H]2[C@@H](C(=O)O)CC[C@H]12
inactive: Potency [1] | Potency [2] | Potency [3]

C=C1CC[C@]2(C(=O)O[C@@H]3O[C@H](CO)[C@@H](O)[C@H](O)[C@H]3O)CC[C@]3(C)C(=CCC4[C@@]5(C)C[C@H](O)[C@@H](O[C@@H]6O[C@H](C(=O)O)[C@@H](O)[C@H](O)[C@H]6O)[C@](C)(C=O)C5CC[C@]43C)C2C1 (some centres undefined)
inactive: outcome [1] inactive [at 9.29 µM] | Potency [2] | Potency [3]

COc1cc(Nc2nc3c(s2)CCCC3c2ccccc2)ccc1-n1cnc(C)c1 (centres undefined)
inactive: activity change, negative = cytotoxicity [1] -10.2% [at 9.29 µM] | activity change, negative = inhibition [2] -0.986% [at 19.1 µM] | Potency [3]

COC(=O)[C@@H](NC(=O)[C@H](CC(C)C)NC(=O)N(Cc1ccccc1)C[C@@H](O)[C@H](Cc1ccccc1)NC(=O)OC(C)(C)C)C(C)C
inactive: activity change, negative = cytotoxicity [1] -2.72% [at 9.29 µM] | activity change, negative = inhibition [2] 14.8% [at 19.1 µM] | Potency [3]

C=C1CC[C@@]2(OC1)O[C@H]1CC3[C@@H]4CC=C5C[C@@H](O)C[C@@H](O[C@@H]6OC[C@H](O)[C@H](O)[C@H]6O[C@@H]6O[C@@H](C)[C@H](O)[C@@H](O)[C@H]6O)[C@]5(C)C4CC[C@]3(C)[C@H]1[C@@H]2C (some centres undefined)
inactive: Potency [1] | Potency [2] | Potency [3]

C/C=C1\[C@H](O[C@@H]2O[C@H](CO)[C@@H](O)[C@H](O)[C@H]2O)OC=C(C(=O)O)[C@H]1CC(=O)OCCc1ccc(O)cc1
inactive: Potency [1] | Potency [2] | Potency [3]

Cc1ccc(Cl)cc1N(CC(=O)Nc1c(F)cccc1F)S(C)(=O)=O
inactive: Potency [1] | Potency [2] | Potency [3]

OCC1OC(Oc2cc(O)cc(/C=C/c3ccc(OC4OC(CO)C(O)C(O)C4O)cc3O)c2)C(O)C(O)C1O (centres undefined)
inactive: Potency [1] | Potency [2] | Potency [3]

Nc1ccc(-n2nc(C(F)(F)F)cc2C(F)(F)F)cc1
inactive: Potency [1] | Potency [2] | Potency [3]

Cc1occc1C(=O)n1ccnc1
inactive: Potency [1] | Potency [2] | Potency [3]

COc1cc(-c2ccc(O)cc2)c(OC)c(O)c1C1=CC(=O)OC1CC(=O)O (centres undefined)
inactive: Potency [1] | Potency [2] | Potency [3]

CC1=C2CC(=O)C(C)CC/C=C(\C)CC2(O)OC1=O (centres undefined)
inactive: Potency [1] | Potency [2] | Potency [3]

CC1=C2C[C@@]3(C)[C@@H](CCC[C@@H]3C)C[C@@]2(O)OC1=O
inactive: Potency [1] | Potency [2] | Potency [3]

CC(C)(CC(=O)N1CCCC1)NCC(=O)N1C[C@@H](F)C[C@H]1C#N
inactive: Potency [1] | Potency [2] | Potency [3]

CC1=CC23[C@H](C=C(C(=O)O)[C@@H]2COC(=O)[C@]3(O)CO)[C@@H]1C (some centres undefined)
inactive: Potency [1] | Potency [2] | Potency [3]

CC(C)(OC1OC(CO)C(O)C(O)C1O)C1CCC(O)(CO)C2CC(=O)C(C)(O)C2C1 (centres undefined)
inactive: Potency [1] | Potency [2] | Potency [3]

O=C(OC1C=C(CO)C2C(OC3OC(CO)C(O)C(O)C3O)OC=CC12O)c1ccc(O)cc1 (centres undefined)
inactive: Potency [1] | Potency [2] | Potency [3]

O=C(O)Cc1cn([C@@H]2O[C@H](CO)[C@@H](O)[C@H](O)[C@H]2O[C@@H]2O[C@H](CO)[C@@H](O)[C@H](O)[C@H]2O)c2ccccc12
inactive: Potency [1] | Potency [2] | Potency [3]

C=C1CCC2(OC1)OC1CC3C4CC=C5CC(O)CC(O[C@@H]6OC[C@H](OC(=O)C(O)C(C)CC)[C@H](O)[C@H]6O[C@@H]6O[C@@H](C)[C@H](O)[C@@H](O)[C@H]6O)C5(C)C4CCC3(C)C1C2C (some centres undefined)
inactive: outcome [1] inactive [at 9.29 µM] | Potency [2] | Potency [3]

CC1(C)CC[C@]2(C(=O)O[C@@H]3O[C@H](CO)[C@@H](O)[C@H](O)[C@H]3O)[C@H](O)C[C@]3(C)C(=CCC4[C@@]5(C)CC[C@H](O[C@@H]6OC[C@@H](O)[C@H](O)[C@H]6O)[C@@](C)(C(=O)O)C5CC[C@]43C)[C@@H]2C1 (some centres undefined)
inactive: Potency [1] | Potency [2] | Potency [3]

CC(=O)OCC1OC(O[C@H]2CC[C@]34C[C@]35CC(O)[C@]3(C)[C@@H]([C@H](C)CC/C=C(\C)C(=O)O)C(O)C[C@@]3(C)C5CC[C@H]4C2(C)C)C(O)C(O)C1OC1OCC(O)C(O)C1O (some centres undefined)
inactive: outcome [1] inactive [at 9.29 µM] | Potency [2] | Potency [3]

CC1=C2C[C@H]3OC(=O)[C@H](O)[C@@]4(O)[C@@H](C)[C@@H](O)[C@H](O)C([C@@]2(C)[C@H](O)[C@@H](O)C1)[C@@]34C (some centres undefined)
inactive: Potency [1] | Potency [2] | Potency [3]

NC(=O)[C@@H]1CC[C@H](c2ccc(OCc3ccccc3F)cc2)N1
inactive: Potency [1] | Potency [2] | Potency [3]

CCC(C)C(=O)O[C@H]1[C@@H](O[C@H]2O[C@H](CO)[C@@H](O)[C@H](O)[C@H]2O)O[C@H](CO)[C@@H](O)[C@@H]1O (some centres undefined)
inactive: Potency [1] | Potency [2] | Potency [3]

C/C=C(\C)C(=O)OC[C@H]1O[C@@H](O[C@H]2[C@@H](O[C@H]3O[C@H](COC(=O)/C(C)=C/C)[C@@H](O)[C@H](O)[C@H]3O[C@@H]3O[C@H](CO)[C@@H](O)[C@H](OC(=O)/C(C)=C/C)[C@H]3O)O[C@H](COC(=O)/C(C)=C/C)[C@@H](O)[C@@H]2O)[C@H](O)[C@@H](O)[C@@H]1O
inactive: outcome [1] inactive [at 9.29 µM] | Potency [2] | Potency [3]

Cc1cccc(NC(=O)CN2CCC(c3ccccn3)CC2)c1
inactive: Potency [1] | Potency [2] | Potency [3]

CC1(C)CC[C@]2(C(=O)O[C@@H]3O[C@H](CO)[C@@H](O)[C@H](O)[C@H]3O)CC[C@]3(C)C(=CCC4[C@@]5(C)C[C@H](O)[C@H](O[C@@H]6OC[C@@H](O)[C@H](O)[C@H]6O)[C@@](C)(CO)C5CC[C@]43C)C2C1 (some centres undefined)
inactive: outcome [1] inactive [at 9.29 µM] | Potency [2] | Potency [3]

C=C1CC[C@@]2(OC1)O[C@H]1CC3[C@@H]4CC=C5C[C@H](O[C@H]6OC[C@@H](O)C(O)[C@@H]6O[C@@H]6O[C@@H](C)[C@H](O)[C@@H](O[C@@H]7O[C@H](CO)[C@@H](O)[C@H](O)[C@H]7O)[C@H]6O)C[C@@H](O)[C@]5(C)C4CC[C@]3(C)[C@H]1[C@@H]2C (some centres undefined)
inactive: activity change, negative = cytotoxicity [1] 2.38% [at 9.29 µM] | Potency [2] | Potency [3]

C[C@@H](NC(=O)c1cc(C(=O)N[C@@H](Cc2ccccc2)[C@H](O)CNC2CC2)cc(N(C)S(C)(=O)=O)c1)c1ccccc1
inactive: Potency [1] | Potency [2] | Potency [3]

C=CC(C)(O)CC/C=C(\C)C(=O)O[C@@H]1[C@@H](O)[C@H](OC(C)(C=C)CC/C=C(\C)C(=O)O[C@@H]2O[C@H](CO)[C@@H](O)[C@H](O)[C@H]2O)O[C@H](CO)[C@H]1OC(=O)/C(C)=C/CCC(C)(O)C=C (some centres undefined)
inactive: activity change, negative = cytotoxicity [1] 2.84% [at 9.29 µM] | Potency [2] | Potency [3]

CC(=O)[C@@H]1C[C@H](C(C)(C)O[C@@H]2O[C@H](CO)[C@@H](O)[C@H](O)[C@H]2O)CC[C@@]2(CO)OC(=O)C[C@@H]12
inactive: Potency [1] | Potency [2] | Potency [3]

From PubChem BioAssay (NCATS)
